From PubChem
In the library only some 7.9% were active in any assay of this set; here they are far more common.
HCV inhibitor: blocks hepatitis C virus. Huh7.5.1 HCVcc-Cre infection, luciferase reporter, 44 h. Potency, µM (doses to about 41.8 µM), actives largely listed as inhibitors. AID 651820. 340,000 compounds, 3.4% hits; active = well fitted inhibition curve with a large enough effect; inconclusive = small, poorly fitted or top-dose-only effect, or another doubt; inactive = no such curve, though single readings can be large or run the other way
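Cells (1,000/well) were plated 4 h before compound, then infected with HCVcc-Cre virus (~0.5 moi). After 44 h further culture, infection was read as luciferase luminescence following a 15 min substrate incubation at room temperature.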
Lassa entry inh: Lassa virus entry inhibition | Lassa virus pseudotype entry inhibition, cell reporter | Potency, µM (doses to about 37.9 µM), usual class: inhibitors | 300,000 compounds, 1.2% hits; calls by dose curve; tested in HEK293 cells; also: nearly all actives have a fitted effect of over 50% in size
FMDV antiviral: blocks foot and mouth disease virus | FMDV antiviral cell-based qHTS | AID 1159524 | 410,000 compounds, 1.2% hits | Potency, µM (top dose mostly 57.9 µM), most hits filed as inhibitors; calls by dose curve; tested in HEK293T cells; also: read-out not given here; nearly all actives have a fitted effect of over 45% in size
MARV entry inh: blocks Marburg virus binding to or entry into cells. Potency, µM (series often up to 37.8 µM), most hits filed as inhibitors. Marburg virus pseudotyped entry inhibition, cell reporter. AID 540276. 300,000 compounds, 1.8% hits; calls by dose curve; tested in HEK293 cells
HCMV antiviral: inhibitors of human cytomegalovirus; HFF cells, HCMV-luciferase reporter, 72 h; hits give low values; activity change, negative = inhibition, % at 57.5 µM; 410,000 compounds, 4.5% hits; AID 1259415; in the data active = activity change below about -60%; inconclusive = no clear call, values can overlap the other calls; inactive = above about -39%
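Cell-based, HFFs, 1000 cells/well, 16 h 37C; cpds in DMSO + HCMV-luc, MOI 1 PFU/cell; 72 h 37C; OneGlo luminescence after 5 min RT; norm. to buffer vs Salinomycin 10uM.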
Numbers stand for hits; - = inactive; ? = inconclusive; . = no result shown; [ ] = remark or other dose.

SMILES	HCV inhibitor	Lassa entry inh	FMDV antiviral	MARV entry inh	HCMV antiviral
COc1ccc(C(C)=O)cc1CSc1nnc(-c2ccc(Cl)cc2)n1-c1ccccc1	7.9µM	?	-	?	?
COCCC1CCCCN1Cc1nc(N2CCCCC2)c2cc(OC)c(OC)cc2n1 (configuration not stated)	.	.	-	.	.
Cc1ccccc1CN1CCN(C(=O)c2ccc(S(=O)(=O)NCc3ccco3)cc2)CC1	?	.	-	.	-
Cc1ccc(N(C)S(=O)(=O)c2ccc(-c3cnc(C4CC4)o3)cc2)cc1	-	1.41µM	-	.	?
Cc1cccc(-n2ncc3c2CCCC3NC(=O)Cn2cccn2)c1C (configuration not stated)	.	-	-	-	-
COc1ccc(/C=C2/SC(=S)N(CCCC(=O)Nc3ccc(O)cc3)C2=O)cc1OC	?	.	-	.	-73
CCN1/C(=C/C=C/c2sc3ccccc3[n+]2CC)Sc2ccccc21	1.6µM	.	14µM	.	.
CC(C)C(=O)Nc1nc2cc3c(cc2s1)OCCO3	?	4.5µM	-	?	-
COc1ccccc1Nc1c2c(nc3ccc(NC(=O)/C=C/c4cccc(OC)c4OC)cc13)CCCC2	.	-	-	?	-99
O=C(/C=C/Nc1ccccc1)c1ccc(Cl)cc1Cl	-	.	-	.	-
CN(C)c1ccc(CNC(=O)c2cc(S(=O)(=O)N3CCOCC3)cn2C)cc1	-	.	-	.	-
CCCC(=O)Nc1ccc2c(c1)c1ccccc1n2CC	?	?	-	?	?
COc1cccc(NC(=O)CSc2nc3cc(OC)c(OC)cc3c3nc(-c4ccccc4)nn23)c1	.	-	-	?	-
COc1cc(-c2n[nH]c3ccnc(-c4cccc(C(F)(F)F)c4)c23)cc(OC)c1OC	.	.	.	.	-
COc1cc(OC)cc(C(=O)NNC(=S)NC2CC2)c1	-	-	-	-	-
CSCC[C@H](NC(=O)c1cccc(S(=O)(=O)N2CCN(C)CC2)c1)c1nc2ccccc2[nH]1	-	-	-	?	-
O=C(COc1ccc(F)cc1)Nc1nnc(S(=O)(=O)N2CCCC2)s1	-	-	-	.	-
Cc1ccc(CNC(=O)CCc2c(C)c3cc4c(C)coc4cc3oc2=O)cc1	.	-	-	-	-
COc1cccc(OCc2cc(C(=O)N3CCC(C(O)C(C)C)CC3)no2)c1 (configuration not stated)	-	.	-	.	-
O=C(N[C@@H]1CC[C@H](CCn2cc(-c3ccccn3)nn2)O[C@@H]1CO)c1ccncc1	.	.	-	.	-
Cc1ccc(S(=O)(=O)N(C)c2c(C)ccc(S(=O)(=O)N3CCN(C=O)CC3)c2C)cc1	-	-	-	-	-90
NC(=O)/C=C\C(=O)Nc1cccc(C(F)(F)F)c1	?	?	.	9.2µM	-
COc1ccc(C(=O)c2ccc(N3CCN(C(=O)c4ccc(F)cc4)CC3)c(F)c2)cc1Br	?	-	?	-	-88
COc1cc(C2C(C#N)=C(N)N(c3cccnc3)C3=C2C(=O)CCC3)ccc1O (configuration not stated)	-	-	.	-	-
O=C(CCl)N1c2ccccc2Sc2ccc3ccccc3c21	.	.	32µM	.	.
SMILES	HCV inhibitor	Lassa entry inh	FMDV antiviral	MARV entry inh	HCMV antiviral
O=C(NCc1ccc2c(c1)OCO2)Nc1ccc(Cl)cc1	-	.	-	.	-
COc1cc(OC)c2c(-c3ccccc3)cc(=O)oc2c1C(CCN1CCCCC1)c1ccc(N(C)C)cc1 (configuration not stated)	-	.	-	.	.
CN(CCc1ccccc1)C(=O)c1ccc(NC(=O)Cc2ccc(NC(=O)C3CCN(C(=O)C4CC4)CC3)cc2)cc1	-[8.37 µM]	.	-	.	?
Cc1ccccc1Oc1nc2ccccn2c(=O)c1/C=C(\C#N)C(=O)Nc1c(C)n(C)n(-c2ccccc2)c1=O	-	-	22.4µM	-	-
CCn1c(C)cc(/C=C2\NC(=O)N(Cc3ccc(Cl)cc3)C2=O)c1C	13µM	-	-	?	-
O=C(CCN1C(=O)/C(=C\c2ccccc2)SC1=S)Nc1ccc(C(=O)O)cc1	-	?	-	-	-
C[C@H]1[C@@H](NS(=O)(=O)c2ccc(Cl)cc2)CC[C@@]23CCCN2C(=O)CCC[C@@H]13	.	.	.	.	-
COc1cccc(OC)c1OCCCN1CCC(Cc2ccccc2)CC1	11µM	?	-	11µM	-
Cc1ccccc1Nc1c(-c2ccc(Cl)s2)nc2cccc(C)n12	.	-	-	-	-
COc1ccccc1Nc1c2c(nc3ccc(NC(=O)c4cccc(F)c4)cc13)CCCC2	.	?	32µM	?	-107
Cc1ccc(-c2nnc3n2N=C(c2ccccc2Br)CS3)cc1	?	?	-	?	-77.8
Cc1ccc2nc(-c3ccc(Cl)c(NC(=O)c4ccc5c(c4)OCCO5)c3)oc2c1	.	?	-	?	-
CC(=O)Nc1nc(C)c(-c2csc(Nc3cccc([N+](=O)[O-])c3)n2)s1	?	?	-	14.1µM	-
